Measured values from PubChem BioAssay (Tox21).
Results filed as inconclusive are left out. Entries that show only a call come without a potency. Calls of active or inactive are those of the source. The call rests on the fitted dose curve; in most records, active means well fitted curve in the direction sought with a large enough effect in the repeat runs; inconclusive means weak or mixed curves; inactive means no such curve, though single readings can be large; an effect the other way counts as inactive or inconclusive.

How the values were obtained:
[1] = biological target: Voltage-gated inwardly rectifying potassium channel KCNH2 (Homo sapiens) (UniProt Q12809); assay: Human Ether-a-go-go-Related Gene (hERG) channel small molecule antagonists: fluorescence cell-based qHTS assay (AID 1671200); details: hERG-U2OS cells, FluxOR thallium flux fluorescence; series mostly up to 76.8 µM
Voltage-gated inwardly rectifying potassium channel KCNH2 (Homo sapiens), sequence (Q12809 whole entry, looked up): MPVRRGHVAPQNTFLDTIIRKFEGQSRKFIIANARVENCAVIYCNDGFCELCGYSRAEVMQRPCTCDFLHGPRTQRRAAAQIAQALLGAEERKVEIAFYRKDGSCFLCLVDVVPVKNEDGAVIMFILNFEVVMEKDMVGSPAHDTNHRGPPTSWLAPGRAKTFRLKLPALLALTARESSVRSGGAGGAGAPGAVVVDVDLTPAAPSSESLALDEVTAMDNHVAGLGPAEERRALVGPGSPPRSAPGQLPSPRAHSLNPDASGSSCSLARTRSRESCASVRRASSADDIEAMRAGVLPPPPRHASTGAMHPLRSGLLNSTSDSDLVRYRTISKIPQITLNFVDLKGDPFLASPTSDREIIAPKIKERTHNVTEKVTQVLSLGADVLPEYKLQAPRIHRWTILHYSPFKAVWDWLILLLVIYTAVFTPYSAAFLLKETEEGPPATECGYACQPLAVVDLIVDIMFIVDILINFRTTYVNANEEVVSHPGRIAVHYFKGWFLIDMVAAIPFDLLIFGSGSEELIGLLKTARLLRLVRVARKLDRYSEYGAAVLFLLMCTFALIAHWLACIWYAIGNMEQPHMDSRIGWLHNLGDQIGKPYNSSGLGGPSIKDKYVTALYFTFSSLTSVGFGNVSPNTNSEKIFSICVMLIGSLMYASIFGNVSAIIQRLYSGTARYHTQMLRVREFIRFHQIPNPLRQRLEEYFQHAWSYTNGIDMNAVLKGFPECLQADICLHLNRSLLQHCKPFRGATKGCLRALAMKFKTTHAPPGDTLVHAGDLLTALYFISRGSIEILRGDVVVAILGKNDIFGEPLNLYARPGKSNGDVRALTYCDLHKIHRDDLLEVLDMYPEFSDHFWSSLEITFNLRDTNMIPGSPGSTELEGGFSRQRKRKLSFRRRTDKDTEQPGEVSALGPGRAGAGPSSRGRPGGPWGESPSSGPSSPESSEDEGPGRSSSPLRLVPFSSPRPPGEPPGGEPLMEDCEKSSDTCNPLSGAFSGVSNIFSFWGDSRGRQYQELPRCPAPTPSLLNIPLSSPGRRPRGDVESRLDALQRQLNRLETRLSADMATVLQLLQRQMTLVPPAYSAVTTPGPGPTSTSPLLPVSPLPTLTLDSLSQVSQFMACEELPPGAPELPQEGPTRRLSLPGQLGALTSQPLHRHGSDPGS
Method in brief: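 Thallium flux as potassium surrogate: FluxOR II dye loaded 1 h at room temperature into hERG-expressing U2OS cells, then stimulus buffer added after 10 min. Kinetic 480 nm excitation/540 nm emission read, 2 min.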

[2] = biological target: Cytochrome P450 2C9 (Homo sapiens) (UniProt P11712); assay: Cytochrome P450 Family 2 Subfamily C Member 9 (CYP2C9) small molecule antagonists: luciferase reporter qHTS assay (AID 1671198); details: P450-Glo CYP2C9 enzyme assay, luciferin luminescence; series mostly up to 115 µM
Cytochrome P450 2C9 (Homo sapiens), sequence (P11712 whole entry, looked up): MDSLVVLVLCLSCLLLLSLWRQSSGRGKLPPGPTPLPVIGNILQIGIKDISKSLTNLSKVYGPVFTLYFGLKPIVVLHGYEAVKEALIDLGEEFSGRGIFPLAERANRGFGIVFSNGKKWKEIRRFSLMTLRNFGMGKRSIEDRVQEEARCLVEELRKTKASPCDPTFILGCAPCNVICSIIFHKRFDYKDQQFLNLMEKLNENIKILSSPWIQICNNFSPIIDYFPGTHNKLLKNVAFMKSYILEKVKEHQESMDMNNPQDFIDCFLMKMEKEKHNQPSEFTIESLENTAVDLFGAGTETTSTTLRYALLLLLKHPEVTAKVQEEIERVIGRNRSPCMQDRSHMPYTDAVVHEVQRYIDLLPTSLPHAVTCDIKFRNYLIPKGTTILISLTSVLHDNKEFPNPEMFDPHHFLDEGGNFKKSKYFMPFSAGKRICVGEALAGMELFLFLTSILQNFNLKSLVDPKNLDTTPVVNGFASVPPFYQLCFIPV
Method in brief: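 CYP2C9 activity was measured with a P450-Glo proluciferin substrate. Enzyme–substrate mix was held with compound for 10 min at room temperature, then NADPH regeneration solution was added for 1 h at 37C. Luciferin product was read as luminescence.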

[3] = biological target: Cytochrome P450 3A4 (Homo sapiens) (UniProt P08684); assay: Cytochrome P450 Family 3 Subfamily A Member 4 (CYP3A4) small molecule antagonists: luciferase reporter qHTS assay (AID 1671201); details: P450-Glo CYP3A4 enzyme, luciferin luminescence, 1 h; series mostly up to 115 µM
Cytochrome P450 3A4 (Homo sapiens), sequence (P08684 whole entry, looked up): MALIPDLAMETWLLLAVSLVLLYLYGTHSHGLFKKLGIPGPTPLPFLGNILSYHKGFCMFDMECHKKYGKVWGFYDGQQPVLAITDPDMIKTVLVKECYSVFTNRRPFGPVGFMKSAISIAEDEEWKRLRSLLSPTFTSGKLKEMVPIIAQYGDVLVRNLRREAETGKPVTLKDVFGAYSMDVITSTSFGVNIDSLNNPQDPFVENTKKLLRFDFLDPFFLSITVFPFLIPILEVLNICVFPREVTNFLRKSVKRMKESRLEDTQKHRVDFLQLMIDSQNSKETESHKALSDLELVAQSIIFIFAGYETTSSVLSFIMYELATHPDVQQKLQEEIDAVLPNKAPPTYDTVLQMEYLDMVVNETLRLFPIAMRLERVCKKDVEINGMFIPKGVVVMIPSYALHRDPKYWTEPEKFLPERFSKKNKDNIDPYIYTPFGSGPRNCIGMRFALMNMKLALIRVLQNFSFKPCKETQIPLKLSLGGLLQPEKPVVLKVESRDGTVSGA
Method in brief: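 Recombinant human CYP3A4 converts a proluciferin substrate to luciferin over 1 h at room temperature after NADPH regeneration solution is added (compound preincubated 10 min); detection reagent stops reaction, luminescence read 20 min later as relative units.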

[4] = biological target: Cytochrome P450 1A2 (Homo sapiens) (UniProt P05177); assay: Cytochrome P450 Family 1 Subfamily A Member 2 (CYP1A2) small molecule antagonists: luciferase reporter qHTS assay (AID 1671199); details: P450-Glo CYP1A2 enzyme, luciferin luminescence, 1 h; series mostly up to 115 µM
Cytochrome P450 1A2 (Homo sapiens), sequence (P05177 whole entry, looked up): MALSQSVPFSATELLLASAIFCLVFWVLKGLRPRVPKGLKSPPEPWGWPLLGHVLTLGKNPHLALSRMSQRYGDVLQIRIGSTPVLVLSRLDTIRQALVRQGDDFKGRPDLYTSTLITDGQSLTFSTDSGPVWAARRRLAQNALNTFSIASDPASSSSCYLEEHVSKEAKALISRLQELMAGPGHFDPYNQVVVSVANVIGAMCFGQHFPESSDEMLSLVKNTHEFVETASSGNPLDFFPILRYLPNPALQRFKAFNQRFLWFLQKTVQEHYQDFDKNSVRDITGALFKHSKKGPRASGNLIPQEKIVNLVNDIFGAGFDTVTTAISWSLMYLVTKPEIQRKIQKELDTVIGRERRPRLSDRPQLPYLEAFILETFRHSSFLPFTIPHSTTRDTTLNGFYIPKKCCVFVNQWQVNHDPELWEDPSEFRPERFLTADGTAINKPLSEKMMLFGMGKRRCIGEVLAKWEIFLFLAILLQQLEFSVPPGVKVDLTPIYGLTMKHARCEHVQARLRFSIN
Method in brief: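 Enzymatic CYP1A2 assay, human, luminescent: 10 min compound–enzyme–substrate preincubation, 1 h NADPH-dependent turnover, 20 min detection step, room temperature throughout. Reduced light indicates lower CYP1A2 activity.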
Further: nearly all actives have a fitted effect of over 50% in size.
Potency means the concentration at half of the fitted maximal effect.

| Compound | Potency [1] | Potency [2] | Potency [3] | Potency [4] |
| --- | --- | --- | --- | --- |
| COCCOc1cc2cc(C(=O)NC3CCN(C(C)C)CC3)n(CC(=O)Nc3ccc(Cl)cn3)c2cn1 | inactive | – | – | – |
| CCCCCCC1CCCC(=O)O1 (configuration not stated) | inactive | 25.2 µM (active) | – | – |
| O=C1C(c2[nH]c3ccc(S(=O)(=O)O)cc3c2O)=Nc2ccc(S(=O)(=O)O)cc21 | inactive | – | inactive | – |
| CCN(CC)c1ccc2c(-c3ccc(S(=O)(=O)O)cc3S(=O)(=O)[O-])c3ccc(=[N+](CC)CC)cc-3oc2c1 | – | 16.4 µM (active) | 14.6 µM (active) | 20.7 µM (active) |
| Cc1cc(C(C)(C)C)c(O)c(C)c1Cn1c(=O)n(Cc2c(C)cc(C(C)(C)C)c(O)c2C)c(=O)n(Cc2c(C)cc(C(C)(C)C)c(O)c2C)c1=O | inactive | – | 7.97 µM (active) | 31.7 µM (active) |
| CCC(=O)C(=O)CC | inactive | – | 5.88 µM (active) | inactive |
| Oc1c(I)cc(Cl)c2cccnc12 | inactive | – | – | – |
| CC1(C)CC(O)CC(C)(C)N1 | inactive | inactive | inactive | – |
| COc1cccc2c1C(=O)c1c(O)c3c(c(O)c1C2=O)C[C@@](O)(C(C)=O)C[C@@H]3O[C@H]1C[C@H](N)[C@H](O)[C@H](C)O1 | inactive | – | – | – |
| O=C1OC2(c3ccc(O)cc3Oc3cc(O)ccc32)c2ccc(N=C=S)cc21 | inactive | 72.3 µM (active) | inactive | – |
| CCN(CC)C(=O)c1cc(S(=O)(=O)Cc2ccccc2)c(N2CCC(c3ccccc3)CC2)cc1N(CC)CCN(C)C | 1.72 µM (active) | – | 0.125 µM (active) | inactive |
| Oc1cc(Cl)cc(Cl)c1Cl | inactive | – | – | 16.3 µM (active) |
